The source of these data is PubChem BioAssay (NCI).

The panel holds about 79,000 compounds, 15% with a hit somewhere; the sample as a whole holds those more often. A number with no mark means an inactive call. Active and inactive are the calls of the source. Rule as the data show it: active = growth inhibition above about 70%; inactive = the rest.

The nature of assay [1]: NCI Yeast Anticancer Drug Screen. Data for the rad50 strain (AID 155).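 Also: 0% = growth of vehicle-only cultures of the same strain.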 As to conditions: S. cerevisiae rad50 strain growth inhibition, stronger effect = higher value. In short, it runs like this: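 Cells are treated with compound, grown, and their growth is then scored against vehicle-only cultures of the same repair-deficient yeast strain.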
Assay [2] in a line: NCI Yeast Anticancer Drug Screen. Data for the mec2-1 strain (AID 157). As to conditions: S. cerevisiae mec2-1 strain, stronger effect = higher value. Summed up:
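Test agents were screened against the mec2-1 yeast strain, with defined DNA repair or cell cycle alteration. Growth was scored as inhibition against vehicle-only controls.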

Assay [3] can be described thus: NCI Yeast Anticancer Drug Screen. Data for the sgs1 mgt1 strain (AID 161).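 Also: 0% = growth of cultures given vehicle only.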 As to conditions: S. cerevisiae sgs1 mgt1 strain, stronger effect = higher value. In short, it runs like this:
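Read-out: growth inhibition vs vehicle controls. Cells: mutant yeast strain deficient in DNA damage repair.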

Assay [4] can be described thus: NCI Yeast Anticancer Drug Screen. Data for the cln2 rad14 strain (AID 165).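 Also: 0% = growth equal to vehicle treated cultures.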 As to conditions: S. cerevisiae cln2 rad14 strain, stronger effect = higher value. In short, it runs like this: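 Growth of compound-exposed yeast (cln2 rad14 genotype) measured and expressed as inhibition relative to vehicle.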
The nature of assay [5]: NCI Yeast Anticancer Drug Screen. Data for the bub3 strain (AID 167). As to conditions: S. cerevisiae bub3 mutant strain, stronger effect = higher value. In short, it runs like this:
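Part of a panel of yeast mutants defective in DNA damage repair or cell cycle regulation. Each strain is grown with compound, and inhibition is calculated relative to solvent-treated cultures.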

The nature of assay [6]: NCI Yeast Anticancer Drug Screen. Data for the mlh1 rad18 strain (AID 175). As to conditions: S. cerevisiae mlh1 rad18 strain growth inhibition, stronger effect = higher value. Summed up: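 In this whole-cell yeast screen, a strain with altered DNA damage repair is challenged with compound, and its growth is measured against matched vehicle-treated controls.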
Setting [7] is: at 5.0 µM (retest, dose inferred, filed as 0.5).
Where [8] appears, read: at 50.0 µM (retest, dose inferred, filed as 5.0).

As for `O=C(/C=C\c1ccc(Cl)c(Cl)c1)c1cccs1`, the growth inhibition was 13% in assay [1] (setting [7]); -9% in assay [1] (setting [8]); 58.9% in assay [1] (at 50.0 µM); -2% in assay [2] (setting [7]); 4% in assay [2] (setting [8]); 64.4% in assay [2] (at 50.0 µM). For the same compound, the growth inhibition was 4% in assay [3] (setting [7]); -25% in assay [3] (setting [8]); 92.2% (active) in assay [3] (at 50.0 µM); -6% in assay [4] (setting [7]); -3% in assay [4] (setting [8]); 51.6% in assay [4] (at 50.0 µM). Moreover, the growth inhibition in assay [5] (setting [7]) is -4%; in assay [5] (setting [8]) it was 11%; in assay [5] (at 50.0 µM), 89.7% (active); in assay [6] (setting [7]) it was -3%; in assay [6] (setting [8]), 6%; in assay [6] (at 50.0 µM) it was 85.5% (active).

Take `Nc1ccccc1SC(/C=C/NNC1=NC(c2ccccc2)C(c2ccccc2)=NN1)c1ccccc1` (stereo not given): the growth inhibition in assay [1] (setting [7]) is 43%; in assay [1] (setting [8]), 43%; in assay [1] (at 50.0 µM), 93% (active); in assay [2] (setting [7]) it was 7%; in assay [2] (setting [8]) it was 7%; in assay [2] (at 50.0 µM), 93% (active). For the same compound, the growth inhibition was 19% in assay [3] (setting [7]); 19% in assay [3] (setting [8]); 91.5% (active) in assay [3] (at 50.0 µM); 29% in assay [4] (setting [7]); 29% in assay [4] (setting [8]); 91.7% (active) in assay [4] (at 50.0 µM). In addition, the growth inhibition was 30% in assay [5] (setting [7]); 30% in assay [5] (setting [8]); 93.3% (active) in assay [5] (at 50.0 µM); 11% in assay [6] (setting [7]); 11% in assay [6] (setting [8]); 91.8% (active) in assay [6] (at 50.0 µM).

As to `COc1cccc(/C=C(\NC(=O)c2ccccc2)c2nc3ccccc3s2)c1`, the growth inhibition in assay [1] (setting [7]) was 64%; in assay [1] (setting [8]), 96% (active); in assay [1] (at 50.0 µM) it was 98.3% (active); in assay [2] (setting [7]) it was 18%; in assay [2] (setting [8]) it was 96% (active); in assay [2] (at 50.0 µM), 98.2% (active). The growth inhibition in assay [3] (setting [7]) was 53%; in assay [3] (setting [8]), 97% (active); in assay [3] (at 50.0 µM) it was 98.8% (active); in assay [4] (setting [7]), 13%; in assay [4] (setting [8]), 97% (active); in assay [4] (at 50.0 µM), 97.7% (active). Besides, the growth inhibition is 29% in assay [5] (setting [7]); 97% (active) in assay [5] (setting [8]); 97.4% (active) in assay [5] (at 50.0 µM); 25% in assay [6] (setting [7]); 96% (active) in assay [6] (setting [8]); 98.3% (active) in assay [6] (at 50.0 µM).

For the compound `C=C1C(=O)O[C@@H]2C[C@]3(C)CC[C@]4(C)[C@H](CC[C@@H]5[C@@]6(C)CCC(=O)C(C)(C)[C@@H]6CC[C@]54C)[C@H]3[C@H]12`, the growth inhibition in assay [1] (setting [7]) was 3%; in assay [1] (setting [8]), 4%; in assay [1] (at 50.0 µM) it was -14.1%; in assay [2] (setting [7]), 18%; in assay [2] (setting [8]), 24%; in assay [2] (at 50.0 µM), -16.9%. The growth inhibition in assay [3] (setting [7]) is 5%; in assay [3] (setting [8]), 11%; in assay [3] (at 50.0 µM), -9.1%; in assay [4] (setting [7]), -3%; in assay [4] (setting [8]) it was -1%; in assay [4] (at 50.0 µM), 6.1%. In addition, the growth inhibition in assay [5] (setting [7]) was 4%; in assay [5] (setting [8]), -1%; in assay [5] (at 50.0 µM), -10.7%; in assay [6] (setting [7]) it was -2%; in assay [6] (setting [8]) it was 4%; in assay [6] (at 50.0 µM), -18.9%.

`C=C1CC/C=C(/C(=O)O)CC[C@H]2[C@@H]1CC2(C)C`: the growth inhibition is -5% in assay [1] (setting [7]); 58% in assay [1] (setting [8]); 63.6% in assay [1] (at 50.0 µM); 4% in assay [2] (setting [7]); 71% (active) in assay [2] (setting [8]); 60.1% in assay [2] (at 50.0 µM). Moreover, the growth inhibition was 3% in assay [3] (setting [7]); 68% in assay [3] (setting [8]); 57.4% in assay [3] (at 50.0 µM); -6% in assay [4] (setting [7]); 50% in assay [4] (setting [8]); 53.6% in assay [4] (at 50.0 µM). Further, the growth inhibition in assay [5] (setting [7]) is 0%; in assay [5] (setting [8]), 78% (active); in assay [5] (at 50.0 µM), 69.5%; in assay [6] (setting [7]), -1%; in assay [6] (setting [8]) it was 74% (active); in assay [6] (at 50.0 µM), 53.2%.

Take `O=C(O)/C=C/c1ccc2c(c1)CCCC2`: the growth inhibition is 0% in assay [1] (setting [7]); 83% (active) in assay [1] (setting [8]); 90.1% (active) in assay [1] (at 50.0 µM); -8% in assay [2] (setting [7]); 66% in assay [2] (setting [8]); 73% (active) in assay [2] (at 50.0 µM). Besides, the growth inhibition was 3% in assay [3] (setting [7]); 79% (active) in assay [3] (setting [8]); 73.5% (active) in assay [3] (at 50.0 µM); -28% in assay [4] (setting [7]); 70% (active) in assay [4] (setting [8]); 85.3% (active) in assay [4] (at 50.0 µM). Moreover, the growth inhibition in assay [5] (setting [7]) is -11%; in assay [5] (setting [8]), 70% (active); in assay [5] (at 50.0 µM), 64%; in assay [6] (setting [7]) it was -19%; in assay [6] (setting [8]), 87% (active); in assay [6] (at 50.0 µM), 62.9%.

Turning to `Cc1ccc(NCCN(C)C)c2c(=O)c3ccc(O)cc3sc12`, the growth inhibition in assay [1] (setting [7]) was 56%; in assay [1] (setting [8]), 96% (active); in assay [1] (at 50.0 µM), 98.5% (active); in assay [2] (setting [7]) it was -3%; in assay [2] (setting [8]), 82% (active); in assay [2] (at 50.0 µM), 98.9% (active). The growth inhibition in assay [3] (setting [7]) is -1%; in assay [3] (setting [8]), 88% (active); in assay [3] (at 50.0 µM) it was 93% (active); in assay [4] (setting [7]) it was -3%; in assay [4] (setting [8]), 85% (active); in assay [4] (at 50.0 µM), 63.5%. The growth inhibition was -1% in assay [5] (setting [7]); 84% (active) in assay [5] (setting [8]); 98.2% (active) in assay [5] (at 50.0 µM); 5% in assay [6] (setting [7]); 94% (active) in assay [6] (setting [8]); 99.2% (active) in assay [6] (at 50.0 µM).

Take `O=C(CC(c1ccccc1)N1CCCCC1)OC1c2ccccc2-c2ccccc21` (stereo not given): the growth inhibition in assay [1] (setting [7]) is -2%; in assay [1] (setting [8]) it was 28%; in assay [1] (at 50.0 µM), 70.1% (active); in assay [2] (setting [7]) it was 17%; in assay [2] (setting [8]) it was 43%; in assay [2] (at 50.0 µM), 9.35%. Moreover, the growth inhibition is 30% in assay [3] (setting [7]); 54% in assay [3] (setting [8]); 55.8% in assay [3] (at 50.0 µM); 0% in assay [4] (setting [7]); 23% in assay [4] (setting [8]); 54.1% in assay [4] (at 50.0 µM). Besides, the growth inhibition in assay [5] (setting [7]) was -1%; in assay [5] (setting [8]), 24%; in assay [5] (at 50.0 µM), 70%; in assay [6] (setting [7]), 35%; in assay [6] (setting [8]) it was 56%; in assay [6] (at 50.0 µM), 55.8%.

Regarding `COc1cc(C2C(C(=O)O)=C(C)Oc3cc4c(cc32)OCO4)cc(OC)c1OC` (stereo not given), the growth inhibition in assay [1] (setting [7]) is 91% (active); in assay [1] (setting [8]), 90% (active); in assay [1] (at 50.0 µM), 94.2% (active); in assay [2] (setting [7]), 70% (active); in assay [2] (setting [8]), 88% (active); in assay [2] (at 50.0 µM), 92.8% (active). The growth inhibition in assay [3] (setting [7]) was 77% (active); in assay [3] (setting [8]), 93% (active); in assay [3] (at 50.0 µM), 97% (active); in assay [4] (setting [7]), 82% (active); in assay [4] (setting [8]), 91% (active); in assay [4] (at 50.0 µM), 88.8% (active). Also, the growth inhibition was 86% (active) in assay [5] (setting [7]); 87% (active) in assay [5] (setting [8]); 48.5% in assay [5] (at 50.0 µM); 68% in assay [6] (setting [7]); 85% (active) in assay [6] (setting [8]); 97.8% (active) in assay [6] (at 50.0 µM).

For the compound `O=C(C(/C=N\C(=S)Nc1ccccc1Cl)=C(/O)c1ccccc1)c1ccccc1`, the growth inhibition is 86% (active) in assay [1] (setting [7]); 99% (active) in assay [1] (setting [8]); 99.4% (active) in assay [1] (at 50.0 µM); 81% (active) in assay [2] (setting [7]); 100% (active) in assay [2] (setting [8]); 99% (active) in assay [2] (at 50.0 µM). The growth inhibition is 55% in assay [3] (setting [7]); 99% (active) in assay [3] (setting [8]); 99.3% (active) in assay [3] (at 50.0 µM); 95% (active) in assay [4] (setting [7]); 99% (active) in assay [4] (setting [8]); 98.4% (active) in assay [4] (at 50.0 µM). For the same compound, the growth inhibition in assay [5] (setting [7]) is 99% (active); in assay [5] (setting [8]), 99% (active); in assay [5] (at 50.0 µM), 99.3% (active); in assay [6] (setting [7]) it was 90% (active); in assay [6] (setting [8]), 99% (active); in assay [6] (at 50.0 µM), 99.1% (active).
